From PubChem
Rows were chosen to be rich in hits. Some 1.2% of all compounds tested hit in one or more screens of this group.
RPL19A TOR yeast: RPL19A-GFP expression modulators in yeast, primary screen, cell-based, S. cerevisiae, multiplex flow cytometry, MLPCN; percent response vs DMSO, % at 10 µM; 0.3% of 330,000 active; S. cerevisiae RPL19A-GFP strain, 3 h; hits give low values; AID 2025, 2009;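 active means percent response vs DMSO below 50%; inconclusive means fewer than 70 events counted for the yeast strain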;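 further: median channel GFP fluorescence of the barcoded RPL19A-GFP strain; ratio of sample median GFP to plate DMSO average so 100% = DMSO; lower means less RPL19A-GFP as with rapamycin TOR inhibition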
LAP4 TOR yeast: modulators of LAP4-GFP expression in yeast, primary screen, S. cerevisiae, multiplex flow cytometry, MLPCN library; GFP response vs DMSO, % at 10 µM; 3 h; median GFP as percent of DMSO wells; 0.34% of 320,000 active;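 active means GFP response vs DMSO above a set limit, about the screen mean plus 3 SD, cut at about 150% in these data; inconclusive means under 70 cell events counted for the yeast strain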
AGP1 TOR yeast: modulators of AGP1-GFP expression in yeast TOR pathway, primary screen, cell-based, multiplex flow cytometry, S. cerevisiae, MLPCN library | 0.02% of 320,000 active | 3 h; GFP as percent of DMSO wells | GFP response vs DMSO, % at 10 µM;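 active means GFP response relative to DMSO above a set limit, near screen average plus 3 SD, cut at about 150% in these data; inconclusive means fewer than 70 cells counted for the yeast strain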;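 further: median GFP channel fluorescence of the gated AGP1 strain per well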
CIT2 TOR yeast: modulators of CIT2-GFP expression in yeast, primary screen, S. cerevisiae, GFP fusion, multiplex flow cytometry, MLPCN library | S. cerevisiae CIT2-GFP strain, 3 h; 100 means same as DMSO wells | GFP response vs DMSO, % at 10 µM | 0.065% of 320,000 active | AID 2029, 2009;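 active means GFP response relative to DMSO above a set limit, near the screen mean plus 3 SD, cut at about 150% in these data; inconclusive means Fewer than 70 cells measured for a yeast strain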;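 further: ratio of well median GFP fluorescence to mean of DMSO wells on the plate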
Pemphigus Ab inh: inhibitors of pemphigus antibody binding to DSG3, primary screen, biochemical, bead-based, flow cytometry, scFv-GFP | DSG3-coupled beads, scFv-anti-DSG3-GFP binding; hits give low values | binding (percent of control), % at 10 µM | 0.48% of 310,000 active | Desmoglein-3 (Homo sapiens), P32926 | AID 588358, 2011;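 active means binding more than 3 SD below its plate's average and above zero; inconclusive means below that plate limit but binding exactly zero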;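 further: hits lower antibody fragment binding to DSG3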
Target sequence (P32926 whole entry, looked up, the tested form may be a part): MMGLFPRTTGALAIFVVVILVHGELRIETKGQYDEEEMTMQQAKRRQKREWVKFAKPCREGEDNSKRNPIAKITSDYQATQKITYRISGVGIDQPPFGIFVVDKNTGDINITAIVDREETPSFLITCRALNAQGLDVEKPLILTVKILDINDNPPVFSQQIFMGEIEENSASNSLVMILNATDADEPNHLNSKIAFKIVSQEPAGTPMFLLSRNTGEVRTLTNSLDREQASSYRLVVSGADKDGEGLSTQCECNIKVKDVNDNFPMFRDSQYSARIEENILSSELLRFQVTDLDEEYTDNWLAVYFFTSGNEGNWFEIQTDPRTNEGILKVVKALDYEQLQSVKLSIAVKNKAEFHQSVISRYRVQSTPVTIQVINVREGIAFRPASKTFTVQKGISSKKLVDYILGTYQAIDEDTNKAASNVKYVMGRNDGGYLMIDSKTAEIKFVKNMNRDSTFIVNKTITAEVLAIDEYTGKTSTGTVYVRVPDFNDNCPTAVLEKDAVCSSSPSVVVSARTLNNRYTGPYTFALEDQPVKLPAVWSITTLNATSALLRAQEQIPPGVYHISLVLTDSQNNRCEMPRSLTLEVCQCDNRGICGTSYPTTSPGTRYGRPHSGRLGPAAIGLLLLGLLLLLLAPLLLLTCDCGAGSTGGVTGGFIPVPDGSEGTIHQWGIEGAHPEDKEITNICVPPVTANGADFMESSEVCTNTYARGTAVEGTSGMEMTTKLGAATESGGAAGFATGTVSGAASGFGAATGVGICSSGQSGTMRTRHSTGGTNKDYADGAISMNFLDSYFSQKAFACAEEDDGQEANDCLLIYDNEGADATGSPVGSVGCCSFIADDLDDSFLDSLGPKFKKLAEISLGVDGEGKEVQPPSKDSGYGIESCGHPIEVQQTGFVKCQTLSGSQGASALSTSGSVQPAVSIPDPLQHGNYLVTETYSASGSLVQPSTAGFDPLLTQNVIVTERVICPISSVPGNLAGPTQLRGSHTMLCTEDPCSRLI
MEP2-GFP yeast: modulators of MEP2-GFP levels in yeast, primary screen, S. cerevisiae, multiplex flow cytometry, MLPCN library; AID 2016, 2009; 0.51% of 330,000 active; S. cerevisiae MEP2-GFP strain, 3 h; 100% = DMSO control level; GFP response vs DMSO, % at 10 µM;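 active means GFP response versus DMSO above a set limit, roughly screen mean plus 3 SD, cut at about 180% in these data; inconclusive means fewer than 70 cells counted for a yeast strain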;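 further: median GFP fluorescence of the barcode-gated MEP2-GFP cells per well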
LAP4 cherry2: LAP4-GFP expression modulators in yeast, confirmation, cell-based, second cherry pick, flow cytometry | shares compounds with LAP4 TOR yeast | S. cerevisiae LAP4-GFP strain, 3 h | GFP response vs DMSO, % at 10 µM | 20% of 590 active | AID 2621, 2010;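 active means GFP signal as percent of the solvent control above about 150%, meaning raised reporter expression, limit read from the data; inconclusive means fewer than 70 cells counted in the well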;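 further: ratio of well median GFP fluorescence to plate DMSO mean so 100% = DMSO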
MEP2-GFP pick2: modulators of MEP2-GFP levels in yeast, confirmation, S. cerevisiae, flow cytometry GFP, second cherry picks; shares compounds with LAP4 TOR yeast; S. cerevisiae MEP2-GFP strain, 3 h; GFP response vs DMSO, % at 10 µM; 10% of 590 active;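 active means GFP signal above 150% of the solvent control wells, that is a rise of more than half; inconclusive means fewer than 70 yeast cells counted in the well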;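 further: median channel GFP fluorescence of all gated yeast cells per well; ratio of median GFP to plate DMSO average so 100% = DMSO level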
RPL19A GFP CP2: RPL19A-GFP modulators in TOR pathway yeast, confirmation, cell-based, S. cerevisiae, flow cytometry, second cherry pick | shares compounds with LAP4 TOR yeast | S. cerevisiae RPL19A-GFP strain, 3 h; hits give low values; 100% means same as DMSO wells | GFP response vs DMSO, % at 10 µM | 3% of 590 active | AID 2623, 2010;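 active means under 65% GFP response relative to DMSO; inconclusive means yeast strain with under 70 measured events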;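 further: median GFP channel fluorescence per well over the all cells gate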
CIT2-GFP pick2: modulators of CIT2-GFP expression in yeast, confirmation, flow cytometry, second cherry pick, single plex | S. cerevisiae CIT2-GFP strain, 3 h; DMSO control wells read 100% | 8% of 590 active | shares compounds with LAP4 TOR yeast | GFP response vs DMSO, % at 10 µM;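 active means GFP response vs DMSO above about 150%, limit read from the data; inconclusive means fewer than 70 events counted for a yeast strain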;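 further: median green fluorescence per well over all gated yeast cells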
AGP1-GFP pick2: AGP1-GFP expression modulators, hit retest, confirmation, cell-based, flow cytometry, S. cerevisiae, cherry pick set 2; shares compounds with LAP4 TOR yeast; S. cerevisiae AGP1-GFP strain, 3 h; percent response vs DMSO, % at 10 µM; 590 tested, under 10 active;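 active means over 150 percent of DMSO response; inconclusive means yeast strain measured with under 70 events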;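 further: median GFP channel fluorescence over all cells without mother daughter split; sample median GFP divided by mean DMSO control so 100% equals DMSO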
Yeast autofluor: compound autofluorescence in yeast s288c, dose response, artefact control for yeast TOR pathway GFP screen, s288c strain | S. cerevisiae s288c, 520 nm autofluorescence, flow cytometry, 3 h; hits give high values; zero means same as solvent-only cells | fluorescence change (kMESF span) at 33 µM | 610 tested, under 10 active | shares compounds with LAP4 TOR yeast;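 active means fluorescence span over the dose series, or activity score, above about 33, limit read from the data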
The depositor's hits bear a star; ? = inconclusive; · = no result shown; + = active, no number.

SMILES | RPL19A TOR yeast | LAP4 TOR yeast | AGP1 TOR yeast | CIT2 TOR yeast | Pemphigus Ab inh | MEP2-GFP yeast | LAP4 cherry2 | MEP2-GFP pick2 | RPL19A GFP CP2 | CIT2-GFP pick2 | AGP1-GFP pick2 | others
O=C1C(c2ccccc2)=[N+]([O-])c2ccccc21 | 105 | 160* | 87 | 89 | 103 | 93 | 116 | 121 | 106 | 120 | 103
COc1ccc(C(=O)COC(=O)C2COc3ccccc3O2)c(OC)c1 (configuration not stated) | · | · | · | · | 106 | · | · | · | · | · | ·
CC(C)c1cc(-c2cc(C(=O)NCc3ccccc3)on2)nc(NC2CCCC2)n1 | 94 | 156* | 80 | 78 | 87 | 92 | 125 | 119 | 98 | 110 | 100
O=C(CSC1=NS(=O)(=O)c2ccccc21)Nc1ccccc1 | 59 | 116 | 65 | 68 | 98 | 90 | 113 | 124 | 62* | 115 | 72 | Yeast autofluor=0.5
COc1ccccc1C(=O)Nc1ccc(Br)cc1C | 82 | 188* | 107 | 83 | 94 | 102 | 104 | 105 | 98 | 96 | 96
CCCNC(=O)CCc1c(C)nc2nc(-c3cc(OC)cc(OC)c3)nn2c1C | 95 | 87 | 99 | 112 | · | 94 | · | · | · | · | ·
CCOc1cc(C=C2C(=O)c3ccccc3C2=O)ccc1OCC(=O)Nc1ccc(C)cc1 | 104 | 109 | 109 | 105 | 100 | 109 | 96 | 100 | 102 | 101 | 100 | Yeast autofluor=-0.2
O=C(CNS(=O)(=O)c1cccs1)NCCc1ccc(Cl)cc1 | 103 | 103 | 111 | 112 | 117 | 92 | · | · | · | · | ·
CCn1c(=N)n(CC(=O)c2ccc(Cl)c(Cl)c2)c2ccccc21 | 101 | 102 | 95 | 98 | 103 | 118 | · | · | · | · | ·
